# Columns and labels:
# ETS1 [1] = molecular target: T1, ETS1 (UniProt P14921); assay: ETS1 binding intensity (PBM fluorescence), ETS1 alone (arbitrary fluorescence units); higher = stronger binding; details: ETS1 concentration 1 nM; RUNX1 concentration 0 nM
# T1 sequence: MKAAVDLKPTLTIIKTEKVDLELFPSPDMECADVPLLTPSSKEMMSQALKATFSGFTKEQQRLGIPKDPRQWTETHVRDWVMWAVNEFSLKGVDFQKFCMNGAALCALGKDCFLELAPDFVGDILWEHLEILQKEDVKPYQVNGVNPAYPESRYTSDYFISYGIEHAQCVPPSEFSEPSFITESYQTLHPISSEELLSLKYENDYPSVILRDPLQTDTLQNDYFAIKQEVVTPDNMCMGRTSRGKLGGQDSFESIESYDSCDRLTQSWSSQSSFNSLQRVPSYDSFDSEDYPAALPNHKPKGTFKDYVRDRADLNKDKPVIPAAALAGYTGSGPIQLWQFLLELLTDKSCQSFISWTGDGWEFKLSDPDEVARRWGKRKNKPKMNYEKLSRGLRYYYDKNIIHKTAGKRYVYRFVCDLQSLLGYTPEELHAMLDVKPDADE
# RUNX1 [2] = molecular target: RUNX1 (UniProt Q01196); assay: RUNX1 binding intensity (PBM fluorescence), RUNX1 alone (arbitrary fluorescence units); higher = stronger binding; details: RUNX1 concentration 2 nM; ETS1 concentration 0 nM
# RUNX1, sequence (Q01196 whole entry): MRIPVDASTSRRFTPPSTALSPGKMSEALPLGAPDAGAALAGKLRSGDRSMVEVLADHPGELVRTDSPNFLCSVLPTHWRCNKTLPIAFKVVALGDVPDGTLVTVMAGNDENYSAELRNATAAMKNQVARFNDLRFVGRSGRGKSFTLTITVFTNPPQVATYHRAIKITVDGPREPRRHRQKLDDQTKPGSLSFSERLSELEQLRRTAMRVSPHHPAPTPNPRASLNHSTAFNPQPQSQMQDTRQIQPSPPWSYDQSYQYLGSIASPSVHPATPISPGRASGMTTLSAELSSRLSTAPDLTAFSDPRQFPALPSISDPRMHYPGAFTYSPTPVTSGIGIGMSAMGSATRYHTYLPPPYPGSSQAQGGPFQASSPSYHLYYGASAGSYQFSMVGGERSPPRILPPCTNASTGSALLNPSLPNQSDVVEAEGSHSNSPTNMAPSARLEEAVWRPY
# Method: (§1)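 Cooperative gcPBM on 36-bp genomic probes with neighbouring ETS1 and RUNX1 sites. Recombinant human RUNX1 (2 nM) was incubated alone or with ETS1 (25 nM) and detected with anti-RUNX1 antibody plus Alexa488 secondary. Values are medians over 4 replicate spots; the RUNX1+ETS1 data were normalised to the RUNX1-only data. The probes sit in constant array flanks that are not printed.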
# ETS1 [3] = molecular target: T1, ETS1; assay: ETS1 binding intensity (PBM fluorescence) in presence of RUNX1, normalised to ETS1-only experiment (arbitrary fluorescence units); higher = stronger binding; details: ETS1 concentration 1 nM; RUNX1 concentration 25 nM
# RUNX1 [4] = molecular target: RUNX1 (UniProt Q01196); assay: RUNX1 binding intensity (PBM fluorescence) in presence of ETS1, normalised to RUNX1-only experiment (arbitrary fluorescence units); higher = stronger binding; details: RUNX1 concentration 2 nM; ETS1 concentration 25 nM
# Method: as §1
# 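Wherever RUNX1 binding intensity (PBM fluorescence) in presence of ETS1, normalised to RUNX1-only experiment is given: Full-length recombinant human ETS1 or RUNX1 bound to double-stranded 36-bp genomic probes on microarrays, detected by protein-specific primary antibody and Alexa488 secondary, spot fluorescence as median of four replicate spots.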
# 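Wherever RUNX1 binding intensity (PBM fluorescence), RUNX1 alone is given: Full-length recombinant human RUNX1 bound to double-stranded 36-bp genomic probes on a high-density microarray, scored as Alexa488 fluorescence per spot via anti-RUNX1 antibody, median of four replicate spots.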
Sequence,ETS1 binding intensity (ETS1 [1]),RUNX1 binding intensity (RUNX1 [2]),ETS1 binding intensity (ETS1 [3]),RUNX1 binding intensity (RUNX1 [4])
CCCTCCTCTTTCGTTTCCTAACCGCAAATTCCATCA,487,58200,1720,53700
GAAACAATTTCCTGTACCTCTGTGGTAAAAATGATA,1040,945,1650,2610
AAAGAGGAAATCACGTACCCGAAAACCACATGCACA,530,1010,1370,928
AGGGCTGAAACAGGATGTGGTGAGTGAGGTAGGGTG,6020,816,16600,3160
CCCACCCAGGAAGCCGTCCTAACCACAACAGCCCTC,514,4100,2580,6790
GTGAACTTCCTCCCCCACTGCCTATTTTTACCGCAG,624,1820,596,3950
GTGGTCTCTCCCGGAAAAACCACTTCCACCGAGAAC,932,861,1440,1270
TTTTTTCCGCCTGTAGGGTCACATTGTGGTTGATTG,446,1000,725,1790
CTTTGCTGCAGGATGTTCTAACCACAAGCCCAGGAG,1070,3030,6670,7310
GGGGCAGGAAGTGGAGGTTTGAAGTGGTTTAGAGTA,1740,799,2310,1350
TGTCGGGCGGATGTGTACCGGCGGTAATATAGTAAG,2300,753,2270,1220
TTTATCATGAATGCAGGATGTGGGCAAACTCGCATC,2340,749,6100,1060
CTTTCGGGGGCGGAAGTTGCGGTGCATTGTAGGTTC,7760,955,20000,2800
CCTCCCACCTTGGCAGGAAGCGGTTTATCAGATTAA,4250,810,7770,2280
CTGAGTGAGACAGGATGTGGGCAGACCTCTAACACA,5110,733,11000,3230
GATCTTCCTGCAACCCCCCGAGACAACCACCGAACA,854,1090,887,1400
GCAGGGGCCCATTTCCTGCCACAAGCCCACACAGGA,1390,749,1280,1750
TCCTGGCAGAGACCGGAAGTGCGGTCCGCGGAGCGT,28200,739,43300,1800
ACAGCTCACACAGGAAATACAAACCTCAAAAAGCAA,2600,1070,7480,1670
GCGCCGGTGACGGAAGTGCGGTGTTGAGCGCCGGCG,2430,758,3070,1300
ACAAAACAAACACATCCCCCAAACCGCCAAACTACA,606,1310,627,1300

Sequence,ETS1 binding intensity (ETS1 [1]),RUNX1 binding intensity (RUNX1 [2]),ETS1 binding intensity (ETS1 [3]),RUNX1 binding intensity (RUNX1 [4])
TGCCCTGACTTCCTGGTCCTGTGGTCAAGGATGGGG,1340,889,2810,2000
AGGAGAAGGAAGAGGATGTTGAGGTTGGGGGAAACC,1610,726,2530,882
GTTCCTAGGCAGGCAGGATGTGGCTATAAGCTACAT,4700,819,6220,1150
TCTCCTTTCAGGAAGCTGCACCCAAACCACCCTCAG,606,996,610,949
GGACGCCGCCGGAAGCGCGACCCGCACTCCCGGTAG,3650,794,3500,1260
CGCCGGATGCATAAAAGACTGGCTGCGGTGGCTCAG,604,724,1300,973
GCGCTACAGGAACTTCCTGCGCGGTTGCTGTCGTTG,1360,702,1570,1180
CACCTAAAGCCATTGGGATGTGGTTTCTCTTTTTCA,388,1040,894,1010
AGCGTTTCCTGCCTGTCTGGGGCTGACAAACCACAA,623,930,492,2120
TGAGCTCAGGCCGGAAGCGGTGGATGATGGCACACA,9910,716,8670,1560
CCTCTTGGTTTCCTGTCCCTCACCACAAGAAGCAGT,625,1540,1520,4520
AACAGAGACCCGGAAGTTGTGGGACGAAGCCAGGAC,4960,810,6420,1260
GTCACAGGAAAGAAGGAGCCTCGCCTTAACCGCACC,447,1170,2930,1310
TGAGGAGAGCGAGGAAGTGGTTTTCTCTTCGCACAG,691,746,1080,948
TCCCCTTTCCGGGAAGGGTTGGGGATCTGACCACGT,437,728,498,1320
GAACTTCCGGGACCACGTGACGTAGAACCACAACAA,587,815,1100,1690
GGCTGCGACTTCCGGACTGCTCCTGGCCGCAGGGGG,2070,813,2500,1370
GAAGTCACATCCTGTCTGTTGCGGCAGGGCACAGAG,1470,756,1520,1750
GTGGCGGGGCGGAAGTTCACATGTGTGGTATGTAGA,2720,940,5000,1430
CCTGGTCCGGAAGCGCTGTCCCCGCCTCCCGCATAG,1950,822,2430,1430
CCCTTGCCAGAGGAAGCCACTGCCACCGCAGAAGCA,417,970,1740,1080

Sequence,ETS1 binding intensity (ETS1 [1]),RUNX1 binding intensity (RUNX1 [2]),ETS1 binding intensity (ETS1 [3]),RUNX1 binding intensity (RUNX1 [4])
CCAAAAACCCCAGGAGGATGTGGTGAGGAGGGAAGG,1110,831,2590,1040
CCCCTCAGCTTCCGGGTGCTGCGGCCGCGGCCGAGA,646,827,999,1980
GACTTGGGGGAAGTGGCTTGGTTTGCGTGGTTTCTC,433,952,546,1060
ACAGGAAATGACTTAGGGAAAGTCCCAACCGCAATC,2800,1230,15700,1530
GCTGACCCGGAAGCGCTCGTGACCACCATCTCCGAC,1760,912,2590,1370
CCCCTCACTTCCCTCAACCCTTCCCACAAACTGGGA,597,1920,571,2350
GAAATCCATCACGGATGTGGGCTTTTTGCTCTCATT,1490,760,1620,1010
AACCTGCAGACTTCCTGCCATGTGACCACAGGGTCT,901,915,3140,2160
CTTAAATGGGAAATGTAGGTGTGGTTAAGTCACAAA,558,859,556,915
ACCCACCCGGAAGTCCTCCTGGCCCACAAGCTCCGC,2360,992,2270,1630
ACCCTTCCTGGAGCATTGTCGCAGCAACCACAACAG,457,918,975,1200
AGCCCGCCGGAAACTAGCGTCACCGCGCCAAGGTTC,1440,691,1250,1160
GAGGGGAGGATGTCTGAGCTTTTAATTGTGGTTTCA,370,870,1050,943
AACACCTCACACTTCCTGCCCACAAGATAAGAGCCT,895,1660,1910,3120
AAAGGCGGAAGGGGGGCAGGGAACCCACAAAACAGA,457,959,610,857
AGGAGTGTCACTTCCTCTTTCCTCACCACAGCCTCC,1100,1040,1440,1890
TGTTGTAGGGGAAGTGGTGTGTGGTATTCCTGGGGA,797,811,1690,1070
CTGAAAAACCGGAAGTGGGTGGTTTGAAACGTAAAT,18000,776,20800,4130
CAGCCGACTTCCGGGGTGGGGCTTGCTGCCGCAGAG,1760,774,1780,1730
AGCTTGCGCAGGAAGTCTGCGGCAGGAGGGCGTCCT,1920,687,2760,908
TCAAGAAAACAGGAAACTCTCAAAACCAAGTTCTGA,1430,773,1830,931

Sequence,ETS1 binding intensity (ETS1 [1]),RUNX1 binding intensity (RUNX1 [2]),ETS1 binding intensity (ETS1 [3]),RUNX1 binding intensity (RUNX1 [4])
CCGGGCGCCACTTCCGGTCCCCGTGGTCACGTGACC,14800,904,16100,3740
GTTGGGTGGGGAAGTGGATGGTGGTTTTGGCAGAGG,542,960,713,1210
AAAGAGGAAATCACATACCCGAAAACCACATGCACA,513,944,1050,1200
GCACCGTACCCGGAACTGCTCCCTCCCGCAGGCGCA,539,930,540,950
GCTGGGGCAGGAAGCTTCTAGGCCACAGACAGGACG,1190,711,1360,865
ACAGACCAGGGGATTTCCTGTGGGTGGAGTCCTCAG,859,676,771,1500
GGTTTCGCTTCCGGGTTAGGCGGCCGCAGAAGCGTA,947,790,1340,1980
GATACCTAGAAGCCAGGAAACCGCGAGCTGCAGTCC,1080,1190,2130,1380
ACCTTCTGTTCCCTTCCTCAGACCGCAGGCGAGATG,367,1620,835,2230
TATGGCGGGCAGGAAGTGCGGGTGCGCGCCTGCGCA,4640,642,5650,1360
AGTGGCAGTGCAGGAAGTGGTTTGTCTGGTACAATC,3750,788,6800,1590
GACAGTCATGTTTCAGGATGTGGTTTTAGCCAAAGG,1550,816,13200,1710
GCTAAGGTGAAAGGAAGTGGGTTTTGTCTTTTTTTT,2500,854,4150,1340
AAATACCAGCCCACTTCCTGTGGCTTTGATCTGCAG,2090,855,3340,5090
GGGAGGTGTCCAGGAAGTGGTTGGAGAGTCTGGTCT,2240,756,3340,1020
GAGCCGGAAGTGAAGGAGGGCTTGTGGGAGATGGAG,2710,713,3090,1210
GCACTGTGGGAGGAAGTGGGTATGTGGTGAGCTCTT,1650,856,4990,1560
AAAACAACTCCAGGATGTGGTTTTACTCAGAATGTA,1310,928,7410,2710
